Screens as filed in PubChem BioAssay.
Hits are enriched below; roughly 0.24% of the tested compounds scored in any of these assays.
NPYLR7 ag – agonists of mosquito NPYLR7 receptor, primary screen, cell-based, Aedes aegypti, calcium fluorescence, mosquito biting behavior; HEK293T NPYLR7/Galpha15, GCaMP6s calcium fluorescence; activation, % at 10 µM; 270,000 tested, 0.15% active; in the data active = activation above about 40%
hcGAS inh – Primary biochemical luminescence assay for human cyclic GMP-AMP synthase inhibitors; Q8N884; recombinant h-cGAS, ATP depletion, Kinase-Glo luminescence; inhibition, % at 12.5 µM; 290,000 tested, 0.081% active; AID 1259398, 2018
mcGAS lum – cyclic GMP-AMP synthase inhibitors, mouse, primary biochemical chemiluminescence | inhibition, % at 12.5 µM | recombinant cGAS, Kinase-Glo ATP depletion luminescence | AID 1259399, 2018 | 160,000 tested, 0.15% active | Q8C6L5
Target sequence (Q8C6L5 whole entry, looked up): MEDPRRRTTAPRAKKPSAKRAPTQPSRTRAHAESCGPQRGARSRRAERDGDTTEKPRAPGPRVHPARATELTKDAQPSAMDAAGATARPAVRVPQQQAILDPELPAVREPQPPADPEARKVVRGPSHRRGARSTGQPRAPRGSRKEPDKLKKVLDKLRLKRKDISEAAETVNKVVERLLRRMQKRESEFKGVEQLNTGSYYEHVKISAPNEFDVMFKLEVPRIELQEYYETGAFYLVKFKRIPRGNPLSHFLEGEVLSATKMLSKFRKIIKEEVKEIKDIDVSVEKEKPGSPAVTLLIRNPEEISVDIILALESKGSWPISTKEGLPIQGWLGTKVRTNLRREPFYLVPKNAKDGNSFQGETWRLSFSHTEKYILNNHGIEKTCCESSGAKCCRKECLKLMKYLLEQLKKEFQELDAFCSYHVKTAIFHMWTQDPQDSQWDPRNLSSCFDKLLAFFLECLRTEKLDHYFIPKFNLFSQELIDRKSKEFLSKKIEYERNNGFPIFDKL
Numbers stand for hits; 0 = inactive; - = not tested or not shown; ! = not active in a repeat. Rule as the data show it, unless noted: active = inhibition above about 40%; inactive = the rest.

SMILES	NPYLR7 ag	hcGAS inh	mcGAS lum
CCOc1ccccc1NC(=O)N1CCN(c2nc(-c3cccc(C(F)(F)F)c3)nc(C)c2C)CC1	0	0	0
COc1ccc(C2C(C(N)=O)=C(C)Nc3ncnn32)cc1 (centres undefined)	0	0	0
Cc1cc(C)n(N=Cc2cccc([N+](=O)[O-])c2)c(=O)c1C#N	0	0	0
Cc1ccc(S(=O)(=O)N=C2C=C(ON=C3C=CC(=O)C=C3)C(=O)c3ccccc32)cc1	0	0	0
C=CCN1C(=O)c2cccc3c(Cl)ccc(c23)C1=O	0	0	0
CC(=O)OC[C@H]1O[C@@H](Oc2cc(OC(C)=O)c3c(=O)cc(-c4ccc(OC(C)=O)cc4)oc3c2)[C@H](OC(C)=O)[C@@H](OC(C)=O)[C@@H]1OC(C)=O	0	0	-
O=C1NC(=O)C2C1Sc1[nH]c(=O)sc1C2c1ccco1 (centres undefined)	0	45	-
Cc1ccc(CN2CCC(CN(C)Cc3cn[nH]c3-c3cccc(F)c3)CC2)o1	0	0	-
N#CC(=Cc1ccc(C#N)cc1)c1nnc2n1CCCCC2	0	0	44
O=C(Cn1c2ccccc2c2ncn(Cc3ccccc3)c(=O)c21)NC1CCCC1	0	0	0
O=C(O)CN1C(=O)/C(=C/c2cc(Br)c(O)c(Br)c2)SC1=S	251	0	0
CCOc1cc2c(cc1C=C(C#N)C#N)OC(C)C2 (centres undefined)	95	0	-
COc1ccc(Oc2c(C)oc3c4c(ccc3c2=O)OCN(C2CC2)C4)cc1	0	0	0
Cc1ccc(C(=O)C=Cc2ccc(N(C)C)cc2)o1	75	0	-
Cn1cc(Br)cc1C(=O)NNC(=O)c1cc(Cl)ccn1	0	0	-
CC1(C)CC(=O)C2C(=Nc3[nH]c(=S)[nH]c(=O)c3C2c2ccc3c(c2)OCO3)C1 (centres undefined)	43	0	0
COc1ccc(C=CC(=O)c2ccc(C)o2)cc1OC	0	0	-
CCN(C(=O)c1sc(NC(=O)CCl)c(C#N)c1C)C1CCCCC1	0	0	0
COc1ccc2c(c1)N(Cc1cccc(C(N)=O)c1)CC(C)O2 (centres undefined)	0	0	-
CCc1nn(C(C)C(=O)NC(C)CCc2ccco2)c(=O)c2cc3occc3n12 (centres undefined)	68	0	0
Cc1ccc(NC(=O)CSc2ccc3nnc(CCNC(=O)c4ccc(F)cc4)n3n2)cc1	0	0	0
O=C1NC(=S)SC1=Cc1c(F)cccc1F	0	42	-
Cc1cc(C=C2SC(N)=NC2=O)c(C)n1C1CC1	0	0	-
CC(C)N1CCc2c(sc(NC(=O)c3ccc([N+](=O)[O-])o3)c2-c2nc3ccccc3s2)C1	0	0	0
CN(C)CCc1cc2c(c3c1ccc1ccccc13)OCO2	0	70	56
SMILES	NPYLR7 ag	hcGAS inh	mcGAS lum
Cc1ccc(N(CCC#N)C(=O)CN2CCCc3ccccc32)cc1C	0	0	0
COc1cc(/C=C2\Oc3c(ccc4c3CN(CC3CCCO3)CO4)C2=O)cc(OC)c1OC (centres undefined)	74	0	0
COc1cc(-c2nc3n(n2)C(c2ccc(O)cc2)C(C(N)=O)=C(C)N3)cc(OC)c1OC (centres undefined)	51	0	-
CCOc1cc(Br)cc(/C=C2/NC(=S)NC2=O)c1O	0	0	0
COC1CCC(N(C)S(=O)(=O)c2ccc(C)c(N(C)C)c2)CC1 (centres undefined)	0	0	-
CCN(CC)CCNc1nc2c(F)cccc2s1	0	0	-
CC(Sc1nc2ccsc2c(=O)n1C)C(=O)Nc1ccc(Cl)c(C(F)(F)F)c1 (centres undefined)	0	0	0
CCCCC(NC(=O)CCc1cc2c(n1-c1ccc(C(C)C)cc1)-c1ccccc1OC2)C(=O)OC (centres undefined)	0	0	0
O=C1c2cccc3c(NCCO)ccc(c23)C(=O)N1CCO	107	0	0
Cc1cc(C)nc(SCc2cc(=O)c(OC(=O)c3ccccc3Cl)co2)n1	0	0	0
NCCNc1ccc2c3c(cccc13)C(=O)N(c1ccc(Cl)cc1)C2=O	104	0	-
COc1ccc(CN2COc3ccc4c(c3C2)O/C(=C\c2ccncc2)C4=O)cc1OC	0	0	0
Cc1c(C#N)sc(NC(=O)CCl)c1C#N	0	0	45
N#CC(C#N)=c1c2nn(Cc3ccccc3)nc2c(=C(C#N)C#N)c2nn(Cc3ccccc3)nc12	0	0	0
CC(C)C(=O)Nc1sc2c(c1-c1nc3ccccc3s1)CCN(C)C2	49	0	0
COC(=O)C(C)Sc1nc2sc3c(c2c(=O)n1C)CCC3 (centres undefined)	51	0	-
COc1ccc(/C=C2\SC(=S)N(c3ccc(C(=O)O)cc3)C2=O)cc1OC	0	0	0
CCN(CC)CC[n+]1c(C)cc(C=C2Sc3ccccc3N2C)cc1C	44	0	-
Cn1c(C(C#N)=Cc2c(F)c(F)c(F)c(F)c2F)nc2ccccc21	142	0	-
CN1C(=CP(=O)(N(C)C)N(C)C)C(C)(C)c2ccccc21	0	0	-
CCN(CC)C1=CC2=CC(=C(C#N)C#N)CCC2CC1 (centres undefined)	615	0	0
COC(=O)C1(NC(=O)c2cnn(C(C)(C)C)c2)CCC(C)CC1 (centres undefined)	0	0	-
COc1ccc(-c2n[nH]c(=S)n2N=Cc2ccc(OC)c(Br)c2)cc1	0	0	0
Cn1c(C(C#N)=Cc2ccsc2)nc2ccccc21	0	0	0
Cc1cc(C(=O)NC2CCCCC2)nc2cc(-c3ccccc3)nn12	0	0	0
SMILES	NPYLR7 ag	hcGAS inh	mcGAS lum
CCc1nnc(-c2cc3ccccc3n2CC(=O)Nc2ccc3c(c2)OCO3)o1	0	0	0
Cc1ccc2c(c1)C1(SCCN1C(=O)c1ccccc1C)C(=O)N2Cc1ccccc1Cl (centres undefined)	-	0	0
CC(=O)c1ccc2c(c1)[C@@H]1C=CC[C@@H]1[C@H](c1cc3c(cc1Br)OCO3)N2	0	0	0
Cc1ccc(C)c(Cn2nc(-c3ccc(F)cc3)c3sc(N4CCOCC4)nc3c2=O)c1	0	0	0
CCNC(=O)N1CCN2C(=O)CN(C)C(=O)C2C1 (centres undefined)	0	0	0
CCN(CC)CCCC(C)Nc1c2ccc(Cl)cc2nc2ccc(OC)cc12 (centres undefined)	67	64!	0
COc1cc(NCC(=O)N2CCCC(C)C2)cc(OC)c1 (centres undefined)	0	0	-
COc1ccc(Nc2ccc3c(=O)c(-c4ccc(OC)c(OC)c4)coc3c2)c(OC)c1	0	0	0
O=C(/C=C/c1cccc([N+](=O)[O-])c1)n1cnc2ccccc21	0	0	42
CC(=O)Oc1cccc2c1C(=O)c1c(OC(C)=O)cc(C(=O)O)cc1C2=O	0	57	0
COc1ccc(CCC(=O)CC#N)cc1	0	0	0
Cn1c(=O)n(CCC(=O)Nc2cc(Cl)cc(Cl)c2)c2ccccc21	-	0	-
CC[n+]1c2ccccc2cc2ccccc21	0	0	-
